Test results taken from PubChem BioAssay AID1347417 (National Center for Advancing Translational Sciences (NCATS), 2020).
Screen size: about 120,000 compounds; about 5,300 (4.4%) were called active. Inconclusive results (about 22%) are left out. This excerpt belongs to a sample that is enriched for actives. Unmarked numbers belong to inactive results. Calls follow the shape of the dose curve; as a rule, active = well fitted inhibition curve with a large enough effect; inconclusive = small, poorly fitted or top-dose-only effect; inactive = no such curve, though single readings can be large or run the other way.

Test: qHTS Primary assay for Inhibitors of Plasmodium falciparum Dd2 growth in vitro; also: nearly all actives have a fitted effect of over 65% in size;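 as to activity, negative = inhibition: plate controls were DMSO vehicle for no effect and reference drug for full effect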
Conditions: P. falciparum Dd2 growth, SYBR Green, 72 h; series mostly up to 28.9 µM; activity, negative = inhibition: at the top concentration
In short: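 Readout: SYBR Green fluorescence, 485 nm excitation, 535 nm emission, after ~16 h lysis at 37C. Before that, Dd2-infected red cells (2.5% hematocrit) grew 72 h with compound, 29 uM top final concentration.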
Potency is read from the fitted curve at half-maximal effect.

SMILES	activity, negative = inhibition	outcome	Potency
O=C1CO[C@H]2CN(C3CCOCC3)C[C@H]2N1c1ccccc1	-6.35% [at 44.1 µM]	–	–
CC(C)c1ccc(NC(=O)Cn2c3ncccc3c(=O)n2-c2ccccc2)cc1	2.68%	–	–
C[S+](=O)([O-])N1CCC(Cn2ccc3c(N4CCOCC4)nc(-c4cccc(O)c4)cc32)CC1	–	inactive	–
COCCOCC(=O)N1CCCC(c2nc(-c3ccccc3)no2)CCNC(=O)CC1 (stereo unspecified)	24.6%	–	–
Cc1ccc(-c2cc(N3CCCN(C(=O)COc4ccccc4)CC3)n[nH]2)cc1C	–	inactive	–
COc1ccc(CN2CCOc3nc(-c4cc(F)cc(OC)c4)ncc3C2=O)cc1	–	inactive [at 44.1 µM]	–
COC1C(=O)N(CC2CC2)C12CCN(C(=O)NC1CCCCC1)CC2 (stereo unspecified)	-18.9%	–	–
CCOCCCNC(=O)N1C[C@@H](Oc2cccnc2)C[C@@H]1C(=O)N1CCOCC1	8.67%	–	–
O=C(CC1CCCN(c2cnn(CC3CC3)c(=O)c2)C1)NCc1cc(F)cc(F)c1 (stereo unspecified)	–	inactive	–
COc1ccccc1CNC(=O)CN1CCCC(CO)(CC2CC2)C1 (stereo unspecified)	–	inactive	–
COc1ccc(Cl)cc1C(=O)N1CCN(c2cc(C(F)(F)F)nc(C)n2)CC1	-20.6%	–	–
CN(CC1CCOC1)C(=O)Nc1ccc(Cl)cc1 (stereo unspecified)	–	inactive [at 5.79 µM]	–
Cc1nn(C)c(C)c1S(=O)(=O)N1CCC(c2noc(-c3ccccc3)n2)C1 (stereo unspecified)	8.68% [at 5.79 µM]	–	–
COc1ccc(S(=O)(=O)N2CCN(c3ccc(F)cc3)CC2)cc1-c1noc(C)n1	-4.06%	–	–
Cc1cccc(C)c1NC(=O)Cn1ccn2nc(-c3ccccc3)c(CO)c2c1=O	29.5%	–	–
Cc1nc(C(=O)N2CC[C@H](NC(=O)c3snnc3C)C[C@H]2C(=O)N[C@H](CC(C)C)C(N)=O)cs1	4.58%	–	–
CCOC(=O)c1ccc(NC(=O)c2c(NCc3cccs3)sc3c2CCCC3)cc1	–	–	10 µM (active)
O=C(NCCC1CCN(C(=O)Nc2cccc(F)c2)CC1)c1ccco1	–	inactive	–
CC(C)N1C(=O)CO[C@H]2CCN(CCCc3ccccc3)CC[C@@H]21	–	inactive [at 44.1 µM]	–
CC(=O)N1CCN(c2ccc3nnc(-c4ccc(C)cn4)n3n2)CC1	-4.27% [at 44.1 µM]	–	–
Cc1ccccc1N(C)C1CN(Cc2cccc3ccccc23)C1	–	–	10 µM (active)

SMILES	activity, negative = inhibition	outcome	Potency
CCOc1ccc(C2Cn3nnc(-c4nc(-c5cccc(F)c5)no4)c3CO2)cc1 (stereo unspecified)	–	inactive; activator; fitted 1.7783 uM	–
O=C(Cc1ccsc1)N1CCC(c2n[nH]c(=O)n2Cc2ccc(F)cc2)CC1	-19.7%	–	–
CCC(O)c1cc2n(n1)CCN(C(=O)c1cnc(C)nc1-c1ccccc1)C2 (stereo unspecified)	6.35%	–	–
COCc1cc(CC2(NCC(C)(C)C)COC2)no1	-17.5% [at 44.1 µM]	–	–
CC(C)Cn1c(-c2ccc(S(=O)(=O)N3CCOCC3)cc2)csc1=Nc1cc(Cl)ccc1Cl	–	–	10 µM (active)
Cn1nc(-c2ccc(F)cc2)cc1[C@H]1CN2CC[C@H]1C[C@@H]2CNCc1ccccn1	–	–	2.82 µM (active)
Cc1ccccc1CN1CCc2ncc(C(=O)NCCOc3ccccc3)n2CC1	10.2% [at 44.1 µM]	–	–
Cc1cccc(CN2CCCN(Cc3ccncc3)C(c3ccccc3)CC(=O)NCC2)c1 (stereo unspecified)	–	–	1.26 µM (active)
O=C(c1ccc(OC(F)(F)F)cc1)N1CCC(n2cc(-c3nc(C4CC4)no3)nn2)C1 (stereo unspecified)	-8.12%	–	–
O=C1CC(c2ccccc2)N(Cc2ccncc2)CCCN(Cc2cccnc2)CCN1 (stereo unspecified)	–	–	4.47 µM (active)
CN(Cc1cccnc1)c1nc2c(c(=O)[nH]1)CCN(Cc1cc(F)ccc1F)CC2	14.7% [at 5.79 µM]	–	–
CN1CCCN(C(=O)c2ccccc2OC(F)(F)F)c2ccccc21	-8.3%	–	–
COc1ccc(N2CC(C(=O)N3CCSCC3)CC2=O)cc1Cl (stereo unspecified)	-6.82%	–	–
Cc1ncc2n1C(=O)N(C1CCN(C(=O)c3ccc(Cl)cc3)CC1)C2	14.4%	–	–
O=C(C1CCCC1)N1CCCC(c2noc(COc3ccccc3)n2)C1 (stereo unspecified)	–	–	8.91 µM (active)
O=C(C1CCN(c2nc(-c3ccccc3)nc3c2CCC3)CC1)N1CCC[C@H]1CO	–	–	8.91 µM (active)
COc1ccc(-c2onc(C)c2C(=O)NCc2ccc3c(c2)OCO3)cc1	-0.949%	–	–
Cc1ccc(NC(=O)N2CCc3[nH]c4ccc(F)cc4c3C2)cc1C	-6.52%	–	–
COC1C(=O)N(c2cccc(F)c2)C12CCN(C(=O)NCc1ccc(C)cc1)CC2 (stereo unspecified)	–	inactive	–
COc1ccc(NC(=O)C2CCCN(S(=O)(=O)c3cccc4nonc34)C2)cc1Cl (stereo unspecified)	7.47%	–	–
C=C(C)COc1ccccc1C(=O)NC(C(=O)O)c1c(C)n[nH]c1C (stereo unspecified)	14.8%	–	–

SMILES	activity, negative = inhibition	outcome	Potency
C[C@@]1(O)CCN(Cc2cc(=O)n3[nH]cnc3n2)C[C@@H]1O	8.29%	–	–
O=C1[C@@H]2C[C@@H](O)CN2C2(CN(Cc3ccc(OC(F)(F)F)cc3)C2)C(=O)N1Cc1ccccc1Cl	-3.76%	–	–
Cc1ccc(C)c(N2CCN(CCCNC(=O)Nc3ccc(Cl)cc3)CC2)c1	–	–	10 µM (active)
COc1cc2c(cc1OC)C(CNC(=O)c1cccc(Cl)c1)N(C(=O)Nc1ccccc1)CC2 (stereo unspecified)	–	inactive	–
CN1c2cc(C(=O)Nc3ccc(Cl)cc3)ccc2C(=O)N2CCCCCC21 (stereo unspecified)	-7.59%	–	–
COc1ccc(-c2ccc3c(c2)C(=O)N2CCN(C(=O)CC4(CC(=O)O)CCCC4)C[C@H]2C(=O)N3)cc1	–	inactive	–
O=C(Cc1cccc(Cl)c1)NCc1nnc2ccc(-c3ccccc3)nn12	–	inactive	–
O=C(O)c1ccnc(-c2ccnc(NCCN3CCCCC3CO)n2)c1 (stereo unspecified)	23.5%	–	–
COCCNC(=O)CCc1cc2ccc(C)cc2[nH]c1=O	16%	–	–
O=C(c1ccsc1)N1CCCn2cc(-c3ccc4c(c3)OCO4)nc21	–	inactive	–
Cc1cc(OC2CN([S+](=O)([O-])c3ccccc3)C2)ccc1F	-9.59% [at 44.1 µM]	–	–
Cc1cn2nc(C(=O)N3CCC(NC(=O)CCc4ccccc4)CC3)cc2c(=O)[nH]1	–	–	14.1 µM (active)
Cc1cccc(C(=O)Nc2ccc(-c3nc4ccccc4s3)c(C)c2)c1	-25.6%	–	–
COc1ccc(-c2cc(N3CCC(NC(=O)c4ccc5c(c4)OCO5)CC3)n[nH]2)cc1	-9.02%	–	–
COCc1nc(C2CCCN(C(=O)c3ccccn3)C2)no1 (stereo unspecified)	63.7%	–	–
CNC(=O)[C@@H]1CN(C(=O)c2ccco2)C[C@H]1COC	7.02%	–	–
O=C(Nc1ccccc1)[C@H]1CN2CCC1C[C@@H]2Cn1cc(CO)nn1 (stereo partly specified)	–	inactive [at 44.1 µM]	–
CC(=O)N1Cc2ccccc2CC2(CCCN(Cc3ccncc3)C2)C1 (stereo unspecified)	-19.2%	–	–
O=C(O)COc1ccccc1CN1CC[C@H]2NCCC[C@]2(C(=O)O)C1	-20.2%	–	–
